# Laboratory results: ChEMBL document CHEMBL3988442, “University of Dundee, Small-Polar-MMV Screening Library” (2021)
# Hit rate of the full screen: of about 69,000 compounds, about 950 (1.4%) showed an effect of 50% or more. This excerpt belongs to a sample that is enriched for strong results.
# System: Mycobacterium tuberculosis
# Assay: Cornell M. t heat shock assay; also: in the data most compounds retested in dose-response had high values
# Format: functional, organism-based
# Parameters: dose or concentration left out as unconfirmed
row,Structure (SMILES),Percent Effect
1,CN1CCCN(C(=O)c2cnsn2)c2cc(Cl)ccc21,-8.8%
2,Cc1cc(N(C)C)nc(C2CCCNC2)n1.Cl (stereo unspecified),-4.07%
3,Cc1cnn(CC(C)NCc2nc(-c3ccccn3)no2)c1 (stereo unspecified),-11.38%
4,Cc1cc(NCCNc2cccnc2)nc(N)n1,-13.91%
5,Cc1cnn(CCNCc2csc(-c3ccc4c(c3)OCO4)n2)c1,93.68%
6,CC(C)N(C)Cc1nnn2c1CN(Cc1cccnc1)CCC2.O=C(O)C(F)(F)F.O=C(O)C(F)(F)F.O=C(O)C(F)(F)F,-0.7766%
7,c1ccc(O[C@H]2COCCN(Cc3cccc4c3OCO4)C2)cc1,-21.01%
8,Cc1ccc(CNCc2c[nH]nc2C(C)(C)C)c(OC2CCOC2)c1 (stereo unspecified),18.1%
9,COCCN1CCc2ncnc(NC(C)C)c2CC1.O=C(O)C(F)(F)F,-1.499%
10,CC(N)Cc1ccccc1Sc1ccc(O)cc1.CC(N)Cc1ccccc1Sc1ccc(O)cc1.O=C(O)C(=O)O (stereo unspecified),54.17%
11,Cc1cc2cccc(NC(=O)N3CC[C@@H]4CC[C@H](C3)N4C)c2o1,25.84%
12,CN(C)C(C)(C)CNC(=O)C(C)(C)c1ccccc1F,97.79%
13,C1CCCN(CC2CCCN(Cc3noc(C4CC4)n3)C2)CC1 (stereo unspecified),7.551%
14,Cc1nnc(NC(=O)CN2CCCC(Cn3cncn3)C2)s1 (stereo unspecified),2.027%
15,CS(=O)(=O)NCc1cnc2n1CCN(Cc1ccccn1)CC2.O=C(O)C(F)(F)F,-38.1%
16,CC(=O)Nc1nc(C(=O)NC(C)c2ccc(F)cc2)cs1 (stereo unspecified),8.426%

row,Structure (SMILES),Percent Effect
1,COc1cc(N2C[C@@H]3COC[C@]3(COCc3cccc(C)n3)C2)ncn1.O=C(O)C(F)(F)F.O=C(O)C(F)(F)F,1.772%
2,O=C(O)C(F)(F)F.c1cnc(N2CCO[C@H]3[C@H](OCC4CC4)CC[C@@H]32)nc1,10.71%
3,O=C(O)C(F)(F)F.O=C(c1ccsc1)N1C[C@H]2CCC[C@@]2(COCc2cccnc2)C1,-16.41%
4,CCCc1nc(NCCCO)c2c(n1)c(C)nn2CC,24.94%
5,CCc1c(C)nc(-n2nc(C3CC3)cc2NC(C)=O)[nH]c1=O,-4.817%
6,O=C(N1CCCCC1)N1CCN(CC(O)c2ccccc2)CC1 (stereo unspecified),-21.19%
7,Cc1cccc(CN2CC[C@H]3[C@H]2CCN3Cc2cnn(C)c2)n1.O=C(O)C(F)(F)F.O=C(O)C(F)(F)F.O=C(O)C(F)(F)F,-12.06%
8,CCn1cc(NC(=O)CN2C(=O)CC(C)(C)c3ccccc32)cn1,52.7%
9,CN(C)c1nc2c(c(N(C)Cc3n[nH]c4c3CCCC4)n1)CCNCC2,31.61%
10,CCCc1cc(=O)[nH]c(-c2ccccc2CN(C)CCC(C)C)n1,-7.876%
11,COc1ncc(-c2cc(-c3ccn(C)c3)nc(N)c2C#N)cn1,-43.44%
12,CN(Cc1cncnc1)[C@@H]1CN(C(=O)c2ccco2)[C@@H]2CCCO[C@H]12.O=C(O)C(F)(F)F,50.13%
13,CCc1nc(CN2CCCC(N(C)CCc3cccs3)C2)no1 (stereo unspecified),22.05%
14,CC(=O)N1CCN(Cc2nccs2)CC2(CC(=O)N(C)C2)C1.O=C(O)C(F)(F)F (stereo unspecified),-21.46%
15,c1csc(CN2CCCN(c3ccc(Cn4ccnc4)cn3)CC2)c1,-13.19%
